Assay [1] concerns the target Hypoxia-inducible factor 1-alpha (Homo sapiens) (UniProt Q16665). As to the kind of experiment: ATG_HIF1a_CIS: Attagene CIS-FACTORIAL HepG2 Assay for human Hypoxia Inducible Factor 1 (HIF1A) (AID 2282951; active = hit-call score of the fitted dose curve at least 0.9, where 1 is the maximum; inactive = score below 0.9). The following applies: HepG2 Attagene cis-factorial HIF1a reporter transcription; actives raise or lower the signal. A digest of the protocol:
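Transient MRTU transfection of human HepG2 liver cells, 24 h compound treatment, then total RNA isolation, oligo(dT) reverse transcription, PCR amplification, fluorescent labelling and capillary electrophoresis of reporter fragments. Gain or loss relative to DMSO.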

Assay [2] in a line: ATG_PPRE_CIS: Attagene CIS-FACTORIAL HepG2 Assay for human Peroxisome Proliferator-activated Response Element (PPRE) (AID 2282958; active = hit-call score of the fitted dose curve at least 0.9, where 1 is the maximum; inactive = score below 0.9). The following applies: HepG2 PPRE cis-element reporter, Attagene transcription factor profiling; actives raise or lower the signal. The essentials: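 HepG2, transient MRTU transfection (cis promoter elements, endogenous TFs). 24 h dosing. RNA → oligo(dT) RT → PCR → 6-FAM primer extension → HpaI digest → CE. Bidirectional fit vs DMSO.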

The nature of assay [3]: ATG_M_19_TRANS: Attagene TRANS-FACTORIAL HepG2 Assay for M19 Transcription Factor (Internal Marker) (AID 2282974). The following applies: HepG2 Attagene TRANS-FACTORIAL M19 internal marker reporter. A digest of the protocol: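 Fluorescence of 6-FAM-labelled reporter cDNA fragments, separated by capillary electrophoresis, served as the readout. These derived from HepG2 cells carrying transfected GAL4-UAS reporter units after 24 h dosing, with DMSO as negative control.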

Assay [4] deals with Oxysterols receptor LXR-alpha (Homo sapiens) (UniProt Q13133). Nature of the assay: ATG_LXRa_TRANS: Attagene TRANS-FACTORIAL HepG2 Assay for human Liver X Receptor alpha (LXRa) (AID 2282980). Particulars: HepG2 Attagene TRANS reporter, LXRa transactivation. The essentials:
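HepG2 cells transiently transfected with GAL4-UAS reporter units for chimeric NR-Gal4 proteins, exposed to chemicals for 24 h. Reporter mRNA quantified by RT-PCR and capillary electrophoresis; gain of signal fitted relative to DMSO.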

Assay [5] concerns the target Nuclear receptor subfamily 4 group A member 2 (Homo sapiens) (UniProt P43354). Nature of the assay: ATG_NURR1_TRANS: Attagene TRANS-FACTORIAL HepG2 Assay for human Nuclear Receptor Related Protein 1 (NURR1) (AID 2282985). The following applies: HepG2 Attagene TRANS reporter, mRNA readout. A digest of the protocol:
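HepG2 cells transiently transfected with GAL4-UAS reporter units and chimeric NR-Gal4 constructs; chemical exposure 24 h. Reporter mRNA quantified by RT-PCR, fluorescent labelling and capillary electrophoresis; gain of signal fitted relative to DMSO baseline.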

The target of assay [6] is human Peroxisome Proliferator-activated Receptor delta (PPARd), PPARD (gene 5467) (UniProt Q03181). Nature of the assay: ATG_PPARd_TRANS: Attagene TRANS-FACTORIAL HepG2 Assay for human Peroxisome Proliferator-activated Receptor delta (PPARd) (AID 2283002). The essentials:
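Multiplexed trans-activation format: HepG2 liver cells expressing exogenous NR-Gal4 chimeras and GAL4-UAS reporters were exposed for 24 h. Reporter mRNA was detected by RT-PCR with capillary electrophoresis fluorescence; activity fitted as gain of signal relative to DMSO.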

Assay [7] concerns the target Peroxisome proliferator-activated receptor gamma (Homo sapiens) (UniProt P37231). Nature of the assay: ATG_PPARg_TRANS: Attagene TRANS-FACTORIAL HepG2 Assay for human Peroxisome Proliferator-activated Receptor-gamma (PPARg) (AID 2283007). The essentials: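 Transient transfection of HepG2 with GAL4-UAS-driven reporter units; chemical dosing 24 h; total RNA → oligo(dT) RT → PCR with reporter primers → 6-FAM primer extension → HpaI digest 2 h 37 C → capillary electrophoresis. Positive direction vs DMSO.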

Assay [8] deals with human Vitamin D Receptor (VDR), VDR (gene 7421) (UniProt P11473). As to the kind of experiment: ATG_VDR_TRANS: Attagene TRANS-FACTORIAL HepG2 Assay for human Vitamin D Receptor (VDR) (AID 2283022). The essentials:
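HepG2 cells were transiently transfected with GAL4-UAS reporter units and a chimeric VDR-Gal4 construct, then dosed for 24 hours. Reporter mRNA was quantified by RT-PCR, fluorescent labeling, HpaI digestion and capillary electrophoresis; gain of signal analysed vs DMSO.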

A short description of assay [9]: TOX21_p53_BLA_p4_viability: Viability Assessment in the Tox21 HCT-116 p53 Agonism Beta-lactamase Assay, Phase 4 (AID 2283597).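 Also: hits lower the luminescence signal meaning cytotoxicity.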 The essentials: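 HCT-116 p53-bla cells, 4000/well, dosed after 5 h attachment and incubated 16 h at 37 °C, 5% CO2. Viability from CellTiter-Glo ATP luminescence after 30 min at room temperature, taken after the beta-lactamase read; loss of signal indicates cytotoxicity.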

Assay [10] deals with Bile acid receptor (Homo sapiens) (UniProt Q96RI1). Nature of the assay: ATG_IR1_CIS: Attagene CIS-FACTORIAL HepG2 Assay for human Nuclear Receptor Subfamily 1 Group H Member 4 (NR1H4), IR1 submotif (AID 2282946; active = hit-call score of the fitted dose curve at least 0.9, where 1 is the maximum; inactive = score below 0.9). The following applies: IR1 reporter transcription, actives raise or lower the signal. The essentials: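 Transient MRTU transfection, HepG2; 24 h dosing; RNA → RT-PCR → 6-FAM primer extension → HpaI digest → capillary electrophoresis fluorescence. Gain/loss of signal fitted relative to DMSO.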
Sequence of Bile acid receptor (Homo sapiens) (Q96RI1 whole entry, looked up, the tested form may be a part): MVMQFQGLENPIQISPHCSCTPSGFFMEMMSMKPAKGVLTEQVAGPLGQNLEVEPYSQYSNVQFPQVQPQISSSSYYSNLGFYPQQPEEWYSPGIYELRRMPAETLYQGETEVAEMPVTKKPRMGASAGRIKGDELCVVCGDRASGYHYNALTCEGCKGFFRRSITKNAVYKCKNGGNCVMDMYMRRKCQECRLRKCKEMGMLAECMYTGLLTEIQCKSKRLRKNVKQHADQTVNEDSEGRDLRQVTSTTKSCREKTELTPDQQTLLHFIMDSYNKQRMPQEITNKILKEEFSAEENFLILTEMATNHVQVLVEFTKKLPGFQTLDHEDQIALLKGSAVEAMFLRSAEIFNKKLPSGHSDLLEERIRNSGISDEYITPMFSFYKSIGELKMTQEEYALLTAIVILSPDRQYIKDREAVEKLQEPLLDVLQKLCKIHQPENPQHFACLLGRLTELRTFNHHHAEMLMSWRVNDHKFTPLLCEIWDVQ

Assay [11] can be described thus: ATG_GAL4_TRANS: Attagene TRANS-FACTORIAL HepG2 Assay for GAL4 (Internal Marker) (AID 2282976). The following applies: HepG2 Attagene TRANS GAL4 internal marker reporter. A digest of the protocol: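 Background-control readout: GAL4-UAS reporter transcript in transiently transfected HepG2 cells after 24 h compound exposure. Measured by RT-PCR, 6-FAM primer extension, HpaI digest and capillary electrophoresis; gain-of-signal fit versus DMSO.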

Assay [12] has as its target Glucocorticoid receptor (Homo sapiens) (UniProt P04150). As to the kind of experiment: ATG_GR_TRANS: Attagene TRANS-FACTORIAL HepG2 Assay for human Glucocorticoid Receptor (GR) (AID 2282978).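 Also: activators score as hits since higher reporter transcript over DMSO is fitted.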 Particulars: HepG2 Attagene TRANS GR reporter, mRNA transcription. The essentials:
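Fluorescent capillary-electrophoresis quantitation of reporter mRNA is the readout, taken 24 h after dosing human HepG2 cells carrying transiently transfected GAL4-UAS reporter units activated by chimeric NR-GAL4 fusions; activity scored as induction over DMSO.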

Assay [13] deals with Bile acid receptor (Homo sapiens) (UniProt Q96RI1). Nature of the assay: ATG_FXR_TRANS: Attagene TRANS-FACTORIAL HepG2 Assay for Farnesoid X Receptor (FXR) (AID 2282979).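 Also: hits raise reporter mRNA above DMSO so AC50 marks FXR activation.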 The following applies: HepG2 Attagene TRANS FXR-GAL4 reporter transcription. A digest of the protocol: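 HepG2 cells were transiently transfected with GAL4-UAS reporters driven by chimeric NR-Gal4 proteins and dosed for 24 h. Reporter mRNA was quantified by RT-PCR, fluorescent labelling, HpaI digestion and capillary electrophoresis, with gain of signal scored versus DMSO.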

In assay [14] the target is human Peroxisome Proliferator-activated Receptor alpha (PPARa), PPARA (gene 5465) (UniProt Q07869). As to the kind of experiment: ATG_PPARa_TRANS: Attagene TRANS-FACTORIAL HepG2 Assay for human Peroxisome Proliferator-activated Receptor alpha (PPARa) (AID 2283001). A digest of the protocol:
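HepG2 cells transiently transfected with multiplexed GAL4-UAS reporter units and chimeric NR-Gal4 constructs were dosed for 24 h. Reporter mRNA was measured by RT-PCR with fluorescent labelling and capillary electrophoresis; gain of signal fitted against DMSO.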

Assay [15] deals with human Thyroid Receptor alpha (THRa1), THRA (gene 7067) (UniProt P10827). Nature of the assay: ATG_THRa1_TRANS: Attagene TRANS-FACTORIAL HepG2 Assay for human Thyroid Receptor alpha (THRa1) (AID 2283014). The essentials:
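HepG2 cells transiently transfected with chimeric NR-Gal4 and GAL4-UAS reporter units, dosed 24 h. Reporter mRNA quantified by RT-PCR, fluorescent labeling, HpaI digestion and capillary electrophoresis; gain-of-signal fit versus DMSO.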

Assay [16] in a line: TOX21_p53_BLA_p3_viability: Viability Assessment in the Tox21 HCT-116 p53 Agonism Beta-lactamase Assay, Phase 3 (AID 2283593).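 Also: cells exposed to compound for 16 h before reading.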 A digest of the protocol: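 HCT-116 cells (4000/well) rested 5 h at 37C, then got DMSO compounds by pin tool (217-fold dilution) for 16 h at 37C, 5% CO2. After the bla read, CellTiter-Glo was added and luminescence read at 30 min, room temperature.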

For assay [17], the target named is human RAR-related Orphan Receptor beta (RORb), RORB (gene 6096) (UniProt Q92753). As to the kind of experiment: ATG_RORb_TRANS: Attagene TRANS-FACTORIAL HepG2 Assay for human RAR-related Orphan Receptor beta (RORb) (AID 2283010). The essentials:
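HepG2 cells were transiently transfected with multiplexed GAL4-UAS reporter units expressing chimeric nuclear receptor–GAL4 proteins, then dosed for 24 h. Reporter mRNA was quantified by RT-PCR with fluorescent labelling and capillary electrophoresis; gain of signal was fitted relative to DMSO.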

The nature of assay [18]: ACEA_ER_AUC_viability: ACEA Biosciences xCELLigence Real-Time Cell Analysis on Estrogen Receptor Agonism for Viability (AID 2283782).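 Also: continuous compound exposure with impedance area under curve over 80 h; hit means loss of impedance signal meaning reduced cell growth or viability.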 The essentials: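 T-47D human breast cells in phenol red-free RPMI1640 with 10% charcoal-stripped FBS were dosed with an 8-point 1:4 dilution series from 100 uM top final concentration, in duplicate. Impedance-based growth was followed for 80 h; AUC analysed versus DMSO.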

In assay [19] the target is Nuclear receptor subfamily 1 group I member 3 (Homo sapiens) (UniProt Q14994). Nature of the assay: ATG_CAR_TRANS: Attagene TRANS-FACTORIAL HepG2 Assay for human Constitutive Androstane Receptor (CAR) (AID 2282969).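 Also: activators raise reporter mRNA above DMSO so AC50 marks induction.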 Particulars: HepG2 Attagene TRANS-FACTORIAL CAR reporter. A digest of the protocol:
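HepG2 cells transiently transfected with multiplexed GAL4-UAS reporter units expressing chimeric NR-Gal4 proteins; compound exposure 24 h. Reporter mRNA measured by RT-PCR, 6-FAM labelling, HpaI digestion and capillary electrophoresis; gain-of-signal fitted against DMSO baseline.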

Records with an inconclusive call do not appear. Active and inactive are the calls of the source. The calls were made as follows, unless noted: active = hit-call score of the fitted dose curve at least 0.9, where 1 is the maximum; inconclusive = response in the unintended direction; inactive = score below 0.9.

Sequence of Peroxisome proliferator-activated receptor gamma (Homo sapiens) (P37231 whole entry, looked up, the tested form may be a part): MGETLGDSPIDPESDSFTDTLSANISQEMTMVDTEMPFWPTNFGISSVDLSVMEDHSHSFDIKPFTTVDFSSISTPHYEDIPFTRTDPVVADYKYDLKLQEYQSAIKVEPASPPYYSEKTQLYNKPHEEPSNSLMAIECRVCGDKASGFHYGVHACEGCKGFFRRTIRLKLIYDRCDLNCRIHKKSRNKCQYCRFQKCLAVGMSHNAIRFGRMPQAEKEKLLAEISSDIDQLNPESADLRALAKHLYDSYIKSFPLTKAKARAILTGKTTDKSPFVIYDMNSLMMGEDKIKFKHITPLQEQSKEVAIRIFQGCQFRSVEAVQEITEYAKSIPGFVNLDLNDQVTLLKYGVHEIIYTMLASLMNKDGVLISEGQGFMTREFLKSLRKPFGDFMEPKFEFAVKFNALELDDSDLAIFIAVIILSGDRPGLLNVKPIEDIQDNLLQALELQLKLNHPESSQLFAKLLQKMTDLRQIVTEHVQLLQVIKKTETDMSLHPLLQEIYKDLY
Sequence of human Peroxisome Proliferator-activated Receptor alpha (PPARa), PPARA (gene 5465) (Q07869 whole entry, looked up, the tested form may be a part): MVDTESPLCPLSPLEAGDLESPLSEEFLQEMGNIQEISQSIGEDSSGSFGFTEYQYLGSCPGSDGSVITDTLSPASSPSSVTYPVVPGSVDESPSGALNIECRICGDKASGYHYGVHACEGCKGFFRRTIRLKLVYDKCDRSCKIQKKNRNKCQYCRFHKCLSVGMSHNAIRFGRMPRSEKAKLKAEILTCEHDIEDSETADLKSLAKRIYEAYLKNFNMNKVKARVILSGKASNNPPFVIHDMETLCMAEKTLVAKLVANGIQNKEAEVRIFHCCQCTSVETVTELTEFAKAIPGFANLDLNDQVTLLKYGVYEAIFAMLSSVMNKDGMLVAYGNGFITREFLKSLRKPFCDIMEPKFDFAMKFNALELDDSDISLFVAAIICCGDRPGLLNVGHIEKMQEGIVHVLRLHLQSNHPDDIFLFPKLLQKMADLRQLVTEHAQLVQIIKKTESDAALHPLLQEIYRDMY
Sequence of Glucocorticoid receptor (Homo sapiens) (P04150 whole entry, looked up, the tested form may be a part): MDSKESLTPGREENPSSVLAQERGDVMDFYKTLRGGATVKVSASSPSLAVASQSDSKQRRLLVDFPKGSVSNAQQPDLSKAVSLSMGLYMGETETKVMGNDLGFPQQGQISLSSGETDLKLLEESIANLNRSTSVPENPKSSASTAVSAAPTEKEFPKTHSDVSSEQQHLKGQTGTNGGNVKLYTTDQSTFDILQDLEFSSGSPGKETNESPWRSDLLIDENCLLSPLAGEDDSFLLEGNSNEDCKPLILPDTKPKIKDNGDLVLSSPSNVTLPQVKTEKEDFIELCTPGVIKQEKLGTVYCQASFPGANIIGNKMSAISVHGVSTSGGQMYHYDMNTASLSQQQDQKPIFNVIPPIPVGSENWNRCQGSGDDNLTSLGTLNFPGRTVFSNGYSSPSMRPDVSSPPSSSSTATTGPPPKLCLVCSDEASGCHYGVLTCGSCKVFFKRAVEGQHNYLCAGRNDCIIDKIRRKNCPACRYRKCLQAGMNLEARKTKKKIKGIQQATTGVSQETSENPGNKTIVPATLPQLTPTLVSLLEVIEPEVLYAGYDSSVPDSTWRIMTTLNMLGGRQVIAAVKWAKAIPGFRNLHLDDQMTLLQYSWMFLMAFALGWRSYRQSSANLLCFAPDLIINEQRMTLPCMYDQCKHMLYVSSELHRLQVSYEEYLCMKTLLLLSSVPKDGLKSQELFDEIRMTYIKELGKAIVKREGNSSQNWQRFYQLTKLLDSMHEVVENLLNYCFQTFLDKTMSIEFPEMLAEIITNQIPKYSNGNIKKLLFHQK
Sequence of human Thyroid Receptor alpha (THRa1), THRA (gene 7067) (P10827 whole entry, looked up, the tested form may be a part): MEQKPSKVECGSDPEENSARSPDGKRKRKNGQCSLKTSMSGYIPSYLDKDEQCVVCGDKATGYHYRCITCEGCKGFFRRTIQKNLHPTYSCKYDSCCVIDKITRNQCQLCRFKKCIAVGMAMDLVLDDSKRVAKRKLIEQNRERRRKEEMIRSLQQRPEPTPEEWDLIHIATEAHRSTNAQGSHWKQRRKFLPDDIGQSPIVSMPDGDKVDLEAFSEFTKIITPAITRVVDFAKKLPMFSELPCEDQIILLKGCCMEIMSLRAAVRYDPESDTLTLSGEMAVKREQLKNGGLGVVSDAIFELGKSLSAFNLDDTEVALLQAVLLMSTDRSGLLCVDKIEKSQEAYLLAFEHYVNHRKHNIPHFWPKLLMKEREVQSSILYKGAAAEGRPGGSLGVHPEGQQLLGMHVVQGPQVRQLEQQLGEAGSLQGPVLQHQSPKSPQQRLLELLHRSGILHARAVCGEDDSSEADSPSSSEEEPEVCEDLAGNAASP
Sequence of Hypoxia-inducible factor 1-alpha (Homo sapiens) (Q16665 whole entry, looked up, the tested form may be a part): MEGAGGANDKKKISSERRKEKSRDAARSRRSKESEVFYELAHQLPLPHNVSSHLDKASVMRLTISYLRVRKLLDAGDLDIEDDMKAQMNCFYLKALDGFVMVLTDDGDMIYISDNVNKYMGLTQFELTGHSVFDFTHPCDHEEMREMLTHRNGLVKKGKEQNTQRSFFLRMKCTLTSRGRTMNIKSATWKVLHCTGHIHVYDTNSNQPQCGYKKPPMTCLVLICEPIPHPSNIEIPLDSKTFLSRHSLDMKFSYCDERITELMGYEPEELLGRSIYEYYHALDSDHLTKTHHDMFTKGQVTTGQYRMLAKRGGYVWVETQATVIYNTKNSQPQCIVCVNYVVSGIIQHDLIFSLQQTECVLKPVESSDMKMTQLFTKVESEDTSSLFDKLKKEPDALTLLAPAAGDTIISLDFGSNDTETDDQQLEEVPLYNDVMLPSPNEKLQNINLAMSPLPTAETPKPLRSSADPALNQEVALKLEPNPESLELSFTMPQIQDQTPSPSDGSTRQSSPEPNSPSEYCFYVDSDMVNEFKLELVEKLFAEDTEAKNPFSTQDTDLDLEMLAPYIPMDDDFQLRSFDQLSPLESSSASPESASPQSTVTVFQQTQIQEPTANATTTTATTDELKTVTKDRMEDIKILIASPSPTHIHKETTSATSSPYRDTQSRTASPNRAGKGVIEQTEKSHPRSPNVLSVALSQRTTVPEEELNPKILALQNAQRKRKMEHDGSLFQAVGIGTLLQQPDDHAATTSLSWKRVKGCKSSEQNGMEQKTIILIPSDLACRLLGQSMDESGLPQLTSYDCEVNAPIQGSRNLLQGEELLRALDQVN
Sequence of Nuclear receptor subfamily 4 group A member 2 (Homo sapiens) (P43354 whole entry, looked up, the tested form may be a part): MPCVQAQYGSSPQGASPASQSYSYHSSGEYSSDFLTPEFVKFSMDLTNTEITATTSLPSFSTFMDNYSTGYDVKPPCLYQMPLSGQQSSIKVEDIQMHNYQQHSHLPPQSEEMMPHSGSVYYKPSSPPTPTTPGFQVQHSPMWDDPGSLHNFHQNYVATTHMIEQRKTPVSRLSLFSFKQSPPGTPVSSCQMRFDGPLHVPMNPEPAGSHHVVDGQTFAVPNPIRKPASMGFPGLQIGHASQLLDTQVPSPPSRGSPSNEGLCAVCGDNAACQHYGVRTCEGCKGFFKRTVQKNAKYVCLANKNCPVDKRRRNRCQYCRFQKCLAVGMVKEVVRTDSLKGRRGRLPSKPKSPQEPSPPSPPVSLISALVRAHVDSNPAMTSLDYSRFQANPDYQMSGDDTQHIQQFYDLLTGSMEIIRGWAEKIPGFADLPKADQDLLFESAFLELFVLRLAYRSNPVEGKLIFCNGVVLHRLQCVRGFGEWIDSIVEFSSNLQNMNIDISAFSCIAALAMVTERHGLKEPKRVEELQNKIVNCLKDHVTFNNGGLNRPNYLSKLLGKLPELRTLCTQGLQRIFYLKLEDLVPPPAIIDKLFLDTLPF
Sequence of human Peroxisome Proliferator-activated Receptor delta (PPARd), PPARD (gene 5467) (Q03181 whole entry, looked up, the tested form may be a part): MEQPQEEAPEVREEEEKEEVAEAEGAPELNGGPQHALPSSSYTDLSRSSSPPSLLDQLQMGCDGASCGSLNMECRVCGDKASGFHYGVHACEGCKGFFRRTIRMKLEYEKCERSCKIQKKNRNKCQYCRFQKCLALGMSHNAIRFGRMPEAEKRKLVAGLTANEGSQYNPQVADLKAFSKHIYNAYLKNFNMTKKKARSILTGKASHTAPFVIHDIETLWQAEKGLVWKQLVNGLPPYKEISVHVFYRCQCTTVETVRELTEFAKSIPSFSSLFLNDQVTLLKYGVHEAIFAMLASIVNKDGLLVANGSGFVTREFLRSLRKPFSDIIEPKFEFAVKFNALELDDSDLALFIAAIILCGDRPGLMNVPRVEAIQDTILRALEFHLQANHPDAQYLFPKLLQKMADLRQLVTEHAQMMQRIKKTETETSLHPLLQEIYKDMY
Sequence of human Vitamin D Receptor (VDR), VDR (gene 7421) (P11473 whole entry, looked up, the tested form may be a part): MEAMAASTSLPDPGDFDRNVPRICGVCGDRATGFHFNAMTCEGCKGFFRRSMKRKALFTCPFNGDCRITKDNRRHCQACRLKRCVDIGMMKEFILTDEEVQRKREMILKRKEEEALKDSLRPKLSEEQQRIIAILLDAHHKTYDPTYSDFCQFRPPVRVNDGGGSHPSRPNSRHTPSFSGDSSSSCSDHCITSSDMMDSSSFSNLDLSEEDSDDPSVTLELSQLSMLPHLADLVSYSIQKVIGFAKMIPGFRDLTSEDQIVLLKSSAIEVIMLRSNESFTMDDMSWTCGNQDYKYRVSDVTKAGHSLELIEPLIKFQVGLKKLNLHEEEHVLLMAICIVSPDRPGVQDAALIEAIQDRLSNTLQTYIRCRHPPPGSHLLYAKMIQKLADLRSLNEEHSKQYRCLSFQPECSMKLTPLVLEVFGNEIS

Regarding `CN(C)Cc1cc(C(C)(C)C)c(O)c(C(C)(C)C)c1`, the molecule was classed as inactive in [1], in assay [2], in assay [3], in [4], in [6] and in [7]. In addition, the molecule was called inactive in assay [8] and in assay [9]. Further, the AC50 in assay [5] was 29.1 µM (active).
In the case of `NC(N)=Nc1nc(CSCCC(N)=NS(N)(=O)=O)cs1`, the call in [10], in assay [2], in assay [11], in assay [12], in assay [13] and in [14] was inactive. Moreover, the outcome in assay [15], in assay [16] and in assay [9] was inactive.
Take `O=C(O)c1nc(Cl)c(Cl)c(Cl)c1Cl`: the molecule was called inactive in [1], in [11], in [12], in [4], in assay [5] and in assay [14]. For the same molecule, the outcome in [6], in assay [15] and in assay [8] was inactive.
As for `CNC[C@H](O)[C@@H](O)[C@H](O)[C@H](O)CO`, the molecule was classed as inactive in assay [10], in assay [13], in [14], in assay [17], in assay [8] and in assay [16].
On to `CCCCCCC1CCC(=O)O1` (stereo not given), for which the molecule was classed as inactive in [1], in [2], in [3], in [11], in [4] and in assay [5]. Besides, the outcome in [14], in assay [6], in assay [7], in assay [8] and in assay [18] was inactive.
As for `C=CC(C)(CCC=C(C)C)OC(=O)c1ccccc1` (stereo not given), the molecule was called inactive in [10], in [1], in assay [12], in assay [13], in assay [5] and in [14]. Also, the outcome in assay [15] and in [16] was inactive. Also, the AC50 in assay [18] was 72.6 µM (active).
With `O=C(c1ccccc1)c1ccccc1O`, the molecule was classed as inactive in assay [1], in assay [19], in [12], in [14], in [7] and in [8]. Also, the AC50 in [18] is 76.9 µM (active).

These data come from PubChem BioAssay (EPA / NIEHS).
